This is part of a sample that, as a whole, favours compounds with a hit. Of some 83,000 tested, about 20% had one in any assay.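 Interpretation: 100, growth as untreated; towards 0, rising growth inhibition; 0, no net growth; 0 to -100, cell death. Compounds scoring below 10 were considered active.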 Active and inactive are the calls of the source.
Legend:
Test in all cases: NCI-60 one-dose screen, 48 h (100 = growth as untreated, 0 = no growth, -100 = all killed)
Conditions in all cases: 10 µM unless noted
[1] = test system: SR leukemia
[2] = test system: OVCAR-8 ovarian
[3] = test system: OVCAR-5 ovarian
[4] = test system: OVCAR-4 ovarian
[5] = test system: SK-OV-3 ovarian
[6] = test system: IGROV1 ovarian
[7] = test system: OVCAR-3 ovarian
[8] = test system: NCI/ADR-RES ovarian
[9] = test system: HS 578T breast

Measured: growth

O=C(c1ccccc1)C(CCc1ccccn1)CCc1ccccn1
inactive: [1] 83.3% | [2] 109% | [3] 99.6% | [4] 111% | [5] 95.8% | [6] 93.2% | [7] 103% | [8] 105%

COc1ccc2c(c1)N(Cc1ccc(Cl)cc1)CCC2N1CCCC1=O (stereo not given)
inactive: [1] 34.2% | [2] 50% | [3] 66% | [4] 34% | [5] 43.4% | [6] 13.2% | [7] 43.8% | [9] 10.7% | [8] 53.3%

Nc1cc(C(=O)O)cc(C(=O)O)c1
inactive: [1] 75.3% | [2] 99.3% | [3] 105% | [5] 97% | [6] 102% | [7] 123% | [9] 113% | [8] 112%

C=CCOC(=O)C1=C(C)NC2=C(C(=O)CCC2)C1c1ccc(F)cc1 (stereo not given)
inactive: [1] 92.2% | [2] 97% | [3] 98% | [4] 98.7% | [5] 86.6% | [6] 99.2% | [7] 109% | [9] 88.4% | [8] 101%

N#Cc1ccc(-c2ccc(-c3cccs3)o2)cc1F
inactive: [1] 85% | [2] 64.2% | [3] 101% | [4] 77.5% | [5] 52.1% | [6] 82.4% | [7] 80.5% | [9] 51.2% | [8] 72.1%

C=CCN1C(=O)/C(=c2\sc3n(c2=O)C2C(NN=3)N(CC)C(=O)N2CC)c2ccccc21 (stereo not given)
active: [7] -11.4% | [8] -1.04%
inactive: [1] 23.8% | [2] 19% | [3] 44.9% | [4] 65.6% | [5] 34.2% | [6] 35.4% | [9] 59.4%

Nc1c(C(=O)Nc2cccc(Cl)c2)sc2nc3c(cc12)C(=O)CCC3
active: [9] 4.53%
inactive: [1] 39.1% | [2] 75.3% | [3] 58.3% | [4] 60.4% | [5] 35.2% | [6] 52.4% | [7] 10.3% | [8] 17.7%

CCN1CCN(Cc2ccc(NC(=O)Nc3ccc(-n4ccc5c(NC(=O)c6ccccc6)nccc54)cc3)cc2C(F)(F)F)CC1
active: [1] -30.9% | [2] -28.5% | [7] -51.9%
inactive: [3] 30.7% | [4] 78.8% | [5] 62.7% | [6] 43.9% | [9] 74.1% | [8] 27.8%

C=CCN(CC#N)CC=C
inactive: [1] 93.2% | [2] 100% | [3] 102% | [5] 116% | [6] 120% | [7] 119% | [9] 121% | [8] 115%

CC1(C)OC2OC3C(CN)OC(c4ccccc4)OC3C2O1 (stereo not given)
inactive: [1] 96.2% | [2] 103% | [3] 104% | [4] 111% | [5] 104% | [6] 121% | [7] 105% | [9] 118% | [8] 100%

O=C(NCCN1CCCCC1)n1cc(-c2ccncc2)c(-c2ccc(Cl)c(O)c2)n1
inactive: [1] 70.9% | [2] 89.1% | [3] 96.5% | [4] 122% | [5] 71.5% | [6] 74% | [7] 113% | [9] 92.5% | [8] 95.6%

CS(=O)(=O)c1ccc(C(=O)N/N=C/c2ccccc2O)cc1
inactive: [1] 20.4% | [2] 27.9% | [3] 64.7% | [4] 43.6% | [5] 39.9% | [6] 41% | [7] 22.8% | [9] 81.5% | [8] 29.9%

CC(C)c1nc2ccccc2n1CC(=O)N/N=C/c1cccc(O)c1
inactive: [1] 89.7% | [2] 92.6% | [3] 108% | [4] 104% | [5] 93.2% | [6] 118% | [7] 109% | [8] 109%

O=c1nc(-c2ccccc2)c2cc(-c3ccc(N4CCOCC4)cc3)ccc2[nH]1
inactive: [1] 71.2% | [2] 82% | [3] 99.5% | [4] 91% | [6] 81.6% | [7] 97.1% | [9] 84% | [8] 95.3%

CN1C(=O)N(C)C2C1NN=c1s/c(=C\c3ccc(Br)cc3)c(=O)n12 (stereo not given)
inactive: [1] 13.5% | [2] 33.7% | [3] 56.8% | [4] 61.6% | [5] 29.5% | [6] 48.1% | [8] 17%
active: [7] 0.921%

Cc1ccc(Nc2cc(Cl)c([N+](=O)[O-])cc2[N+](=O)[O-])cc1
inactive: [2] 26.8% | [3] 46.3% | [5] 83.5% | [6] 27.7% | [9] 92.1% | [8] 26.5%
active: [1] 4.96% | [7] 0.375%

CCCCOc1nc2ccccc2cc1/C=C/c1cc(/C=C/c2cc3ccccc3nc2OCCCC)n(-c2ccccc2)n1
inactive: [1] 98.7% | [2] 95.9% | [3] 102% | [4] 109% | [5] 92.6% | [6] 97.9% | [7] 107% | [9] 87.6% | [8] 106%

CCCCCCCC/C=C/CCCCCCCC1=NC(C)(C)CN1C(C)C
active: [1] -46.7% | [2] -20.8% | [6] -29.9% | [7] -55.7% | [9] 6.92% | [8] -6.48%
inactive: [3] 58.1% | [4] 18.9% | [5] 55.4%

CCCCCCCC/C=C/CCCCCCCC1=NC(C)(C)CN1c1ccccc1
inactive: [1] 71.8% | [2] 87.3% | [3] 113% | [4] 80.2% | [5] 99.1% | [6] 101% | [7] 90.8% | [9] 89.5% | [8] 98.1%

CCOC(=O)CCN(CCC(=O)OCC)c1ccccc1
inactive: [1] 104% | [2] 94.5% | [3] 92.2% | [4] 113% | [5] 87.1% | [6] 87.4% | [7] 85.2% | [9] 106% | [8] 105%

CN(C)CCNC(=O)n1cc(-c2ccncc2)c(-c2cc(O)cc(Cl)c2)n1
inactive: [1] 29.6% | [2] 86.9% | [3] 106% | [4] 118% | [5] 90.8% | [6] 107% | [7] 109% | [8] 100%

O=c1c2cc(Br)cc(Br)c2nc(-c2ccc(Cl)cc2)n1/N=C\c1ccccc1F
active: [4] -9.05%
inactive: [1] 81% | [2] 47% | [3] 64.8% | [5] 49.6% | [6] 39.1% | [7] 56.4% | [9] 60.8% | [8] 53.7%

CCN(CC)c1ccc(/C=N/NC(=O)C[N+](C)(C)C)cc1
inactive: [1] 16.6% | [2] 111% | [3] 99.1% | [5] 102% | [6] 115% | [7] 110% | [9] 110% | [8] 103%

COc1ccc2c(c1)sc1nc(-c3ccccc3)c(-c3cccc4ccccc34)n12
inactive: [1] 10.5% | [2] 19.4% | [3] 44.7% | [4] 65% | [5] 10.5% | [6] 34.4% | [9] 19.8%
active: [7] -50.3% | [8] 4.62%

CN1C(=O)N(C)C2C1NN=c1s/c(=C\c3ccc(C(F)(F)F)cc3)c(=O)n12 (stereo not given)
inactive: [1] 16.8% | [2] 29.1% | [3] 49.3% | [4] 63.8% | [5] 32.1% | [6] 46.4% | [8] 15.4%
active: [7] 3.49%

O=C(Nc1cccc(C2=NCCN2)c1)c1ccc(N=Nc2ccc(C(=O)Nc3cccc(C4=NCCN4)c3)cc2)cc1
inactive: [1] 87.5% | [2] 37.5% | [3] 76.6% | [5] 77.3% | [6] 58.8% | [7] 77.4% | [9] 65.2% | [8] 100%

CC1=C(/C=C/C(C)=C/C=C(C(=O)O)\C(C)=C\C(=O)O)C(C)(C)CCC1
inactive: [1] 95.7% | [2] 99.4% | [3] 97% | [4] 115% | [5] 103% | [6] 99.2% | [7] 110% | [9] 105% | [8] 102%

C=CCOC(=O)C1=C(C)NC2=C(C(=O)CC(C)(C)C2)C1c1ccc(OC)cc1 (stereo not given)
inactive: [1] 98.8% | [2] 93% | [3] 107% | [4] 110% | [6] 105% | [7] 107% | [9] 90.6% | [8] 103%

Cc1c(C(=O)CCl)c(=O)n(-c2ccccc2)n1C
inactive: [1] 20.1% | [2] 72.3% | [3] 94.5% | [5] 103% | [6] 48.6% | [7] 18.4% | [9] 57.5% | [8] 83.3%

O=C(Nc1cccc(-n2ccc3c(NC(=O)c4ccccc4)nccc32)c1)c1ccc(N2CCOCC2)c(C(F)(F)F)c1
active: [1] 2.76% | [5] -6.21% | [6] 8.99%
inactive: [2] 16.3% | [3] 41.1% | [4] 51.7% | [7] 26.9% | [9] 55.5% | [8] 14.3%

O=C(CC(=O)c1cccc(Cl)c1)c1cccc(Cl)c1
inactive: [2] 21.9% | [3] 46.8% | [4] 42% | [6] 34.1% | [7] 32% | [9] 73.6%
active: [1] 2.96% | [8] 8.52%
